Entries with a potency or affinity are not part of this list. Active and inactive are the calls of the source.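 How the source made its calls: active means fitted half-maximal dose no more than twice the top valid tested dose, for compounds that lower signal; inconclusive means fit invalid, or curve flat with activity between -70 and -30; inactive means potency past limit, curve flat within ±30, or signal increasing.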
molecular target: NAD-dependent protein deacylase sirtuin-5, mitochondrial (Homo sapiens) (UniProt Q9NXA8); assay: blockers of sirtuin-5 peptide desuccinylation – biochemical, fluorescence imaging, cherry-pick, set 6, dose response (AID 720597); conditions: Purified SirT5, succinyl-peptide-AMC/trypsin fluorescence; series mostly up to 15 µM; activity change, negative = inhibition: at the top concentration;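 further: lower AMC signal can also come from blocking the trypsin step; 0% = median of neutral control wells and -100% = median of positive control wells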
Sequence (Q9NXA8 whole entry, looked up): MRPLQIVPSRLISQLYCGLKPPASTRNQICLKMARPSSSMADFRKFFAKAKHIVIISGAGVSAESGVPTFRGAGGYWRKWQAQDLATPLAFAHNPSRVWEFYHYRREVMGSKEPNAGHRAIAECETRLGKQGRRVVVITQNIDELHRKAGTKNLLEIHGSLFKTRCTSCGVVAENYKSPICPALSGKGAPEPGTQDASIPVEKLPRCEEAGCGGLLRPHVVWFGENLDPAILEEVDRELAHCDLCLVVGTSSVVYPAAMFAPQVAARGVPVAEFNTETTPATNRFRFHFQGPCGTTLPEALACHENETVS

Activity change, negative = inhibition, inactive:
COc1ccc(S(=O)(=O)N(C)C[C@@H]2Oc3ncc(C#CCN(C)C)cc3C(=O)N([C@H](C)CO)C[C@@H]2C)cc1 -13.5%
COc1ccc(NC(=O)N(C)C[C@H]2Oc3ccc(NS(=O)(=O)c4ccc(OC)cc4)cc3CC(=O)N([C@H](C)CO)C[C@H]2C)cc1 19.2% [at 16 µM]
C[C@H]1CCCCO[C@H](CN(C)C(=O)Nc2ccc(C(F)(F)F)cc2)[C@@H](C)CN([C@@H](C)CO)C(=O)c2cc(NS(=O)(=O)c3ccc(Cl)cc3)ccc2O1 -6.61%
COCCNC(=O)c1cc2c(c(-c3cccc(-c4cccc(F)c4)c3)n1)[C@@H](CCO)N([S@](=O)C(C)(C)C)C2 -11.9% [at 13.5 µM]
Cc1ccc(S(=O)(=O)Nc2ccc3c(c2)C(=O)N([C@H](C)CO)C[C@@H](C)[C@@H](CN(C)S(=O)(=O)c2ccccc2)OCCCC[C@@H](C)O3)cc1 5.85%
C[C@@H]1CN([C@@H](C)CO)S(=O)(=O)c2ccc(C#CC3CC3)cc2O[C@@H]1CN(C)C(=O)c1cccc(F)c1 -3.94%
Cc1cccc(S(=O)(=O)N2CCCCN3[C@H](CO)[C@@H](c4ccc(-c5ccccc5)cc4)[C@H]3C2)c1 -2.19%
O=C(c1cnccn1)N1CC(=O)N2[C@@H](CO)[C@H](c3ccc(C#CC4CC4)cc3)[C@@H]2C1 22.1%
C[C@H]1CCCCO[C@@H](CN(C)C(=O)Nc2ccc(C(F)(F)F)cc2)[C@@H](C)CN([C@@H](C)CO)C(=O)c2cc(NS(=O)(=O)c3ccc(Cl)cc3)ccc2O1 18%
C[C@H]1CN([C@@H](C)CO)C(=O)Cc2cc(NS(=O)(=O)c3ccc(Cl)cc3)ccc2O[C@@H]1CN(C)Cc1ccc(Oc2ccccc2)cc1 -28%
CCC(=O)N1CC2(C1)[C@H](c1ccccc1)[C@H](CO)N2Cc1ccccc1OC -0.469%
COc1ccc(S(=O)(=O)Nc2ccc3c(c2)CC(=O)N([C@@H](C)CO)C[C@H](C)[C@H](CN(C)Cc2ccc(C(F)(F)F)cc2)O3)cc1 -13.8% [at 7.5 µM]
C[C@@H]1CN([C@@H](C)CO)S(=O)(=O)c2ccc(C#Cc3ccccc3F)cc2O[C@@H]1CN(C)C(=O)c1ccc2c(c1)OCO2 -22.3%
C[C@@H]1CCCCO[C@H](CN(C)S(=O)(=O)c2ccc(Cl)cc2)[C@H](C)CN([C@@H](C)CO)C(=O)c2cc(NS(=O)(=O)c3ccc(F)cc3)ccc2O1 -1.53%
C[C@H]1CN([C@@H](C)CO)C(=O)c2cc(C#CCN(C)C)cnc2O[C@@H]1CN(C)Cc1ccncc1 -24.8%
C[C@@H]1CN([C@H](C)CO)C(=O)c2cc(NC(=O)Cc3ccccc3)ccc2O[C@@H]1CN(C)Cc1ccc(Oc2ccccc2)cc1 41.8%
COc1ccc(S(=O)(=O)N(C)C[C@H]2OCCCC[C@@H](C)Oc3ccc(NS(=O)(=O)c4ccc(Cl)cc4)cc3C(=O)N([C@H](C)CO)C[C@H]2C)cc1 31.3%
Cc1ccc(S(=O)(=O)Nc2ccc3c(c2)C(=O)N([C@@H](C)CO)C[C@H](C)[C@H](CN(C)Cc2ccc(C(F)(F)F)cc2)OCCCC[C@@H](C)O3)cc1 -7.33%
O=C(Cc1ccncc1)N[C@H]1CC[C@H](CCn2cc(-c3ccccc3F)nn2)O[C@@H]1CO 1.26%
Cc1ccc(S(=O)(=O)N(C)C[C@H]2Oc3ccc(NC(=O)Nc4cccc5ccccc45)cc3CC(=O)N([C@@H](C)CO)C[C@H]2C)cc1 -29.6%
COc1ccc(C#Cc2ccc([C@@H]3[C@H](CO)N4C(=O)CN(C(=O)c5cccnc5)C[C@@H]34)cc2)cc1 -0.496%
C[C@H](CO)N1C[C@H](C)[C@H](CN(C)C(=O)NC2CCCCC2)Oc2cc(/C=C/c3ccccc3)ccc2S1(=O)=O 16.9%
O=C(Nc1cc(F)ccc1F)N1C[C@@H]2[C@H](c3ccccc31)[C@H](CO)N2Cc1ccncc1 6.42%
CC1C(=O)N2CCCc3cc(S(=O)(=O)N4CCCC4)cc1c32 (stereo not drawn) 36.2%
O=C(Nc1cc(F)ccc1F)N1CC(=O)N2[C@H](C1)[C@@H](c1ccc(C#CC3CCCCC3)cc1)[C@@H]2CO 8.23% [at 3.8 µM]
C[C@H](CO)N1C[C@H](C)[C@H](CN(C)Cc2ccc(-c3ccccc3)cc2)Oc2ccc(NC(=O)CCCCCC(=O)Nc3ccccc3N)cc2C1=O 28.7%
N#C[C@H]1[C@@H](c2ccccc2-c2ccccc2)[C@@H](CO)N1c1ncc(-c2ccccc2)s1 11.6%
CCCC#Cc1ccc2c(c1)[C@@H]1[C@@H](CCN1S(=O)(=O)c1ccccc1C)[C@@H](CO)N2 -16.7%

Reference: PubChem BioAssay AID720597 (Broad Institute, 2013)
